Laboratory results as given in PubChem BioAssay (Tox21).
“And” between values parts separate entries of the source, which are not always exact repeats. Equal entries are not always repeated. Records with an inconclusive call do not appear. Where a call stands in place of a potency, no number is given. More than one record can exist for a structure, and the calls need not agree. The source made the active and inactive calls. Unless noted, the call rests on the fitted dose curve.

Key:
[1] = Nuclear factor erythroid 2-related factor 2/antioxidant responsive element (Nrf2/ARE) small molecule agonists: qHTS cell viability counter screen in human keratinocytes (AID 1919968; active means well fitted curve in the direction sought with a large enough effect in the repeat runs; an effect the other way counts as inactive or inconclusive; further: nearly all actives have a fitted effect of over 55% in size; further: potency means the concentration at half of the fitted maximal effect)
Method in brief: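 After a 5 h attachment period, ARE-reporter keratinocytes were dosed with compounds in DMSO and then cultured 23 h at 37 C. Cell viability came from CellTiter-Fluor signal read after a further 1 h.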

[2] = Nuclear factor erythroid 2-related factor 2/antioxidant responsive element (Nrf2/ARE) small molecule agonists: luciferase reporter gene qHTS assay in human keratinocytes (AID 1919969); further: nearly all actives have a fitted effect of over 35% in size; further: potency means the concentration at half of the fitted maximal effect
[3] = molecular target: Gonadotropin-releasing hormone receptor (Homo sapiens) (UniProt P30968); test: Human gonadotropin-releasing hormone receptor (GnRHR) small molecule agonists, calcium flux assay in GnRHR-HEK293 cells (AID 1920063); further: nearly all actives have a fitted effect of over 35% in size
Method in brief: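 We seeded human GnRHR-expressing HEK293 cells for 18 hours, loaded them with calcium dye for an hour at 37 C, added test compounds, and recorded fluorescence intensity kinetically for three minutes.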

[4] = molecular target: KiSS-1 receptor (Homo sapiens) (UniProt Q969F8); test: Human kisspeptin (KISS1R) small molecule agonists, calcium flux assay in KISS1R-HEK293 cells (AID 1920064; active means well fitted curve in the direction sought with a large enough effect in the repeat runs; an effect the other way counts as inactive or inconclusive)
Method in brief: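 Kinetic calcium assay, 1 s sampling over 3 min at Ex/Em 480/540, in HEK293 cells engineered with human KISS1R; compounds delivered in DMSO after 1 h dye loading.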

[5] = G protein-coupled receptor (GPCR) small molecule agonists, calcium flux assay: HEK293 wild type cell line counter screen (AID 1920065)
Method in brief: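 Calcium-sensitive dye, loaded 1 h at 37 C into cells cultured 18 h, reports compound-evoked calcium release as fluorescence (Ex/Em 480/540), measured over 3 min. Agonist mode; 15-point titrations, triplicate.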

[6] = p53 small molecule agonists, cell-based qHTS assay with rat liver microsomes (AID 1963578)
Method in brief: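 With rat liver microsomes and NADPH present (0.5 mg/mL final each), p53RE-bla cells are treated with compound for 16 h at 37 C. LiveBLAzer detection mixture is then applied for 2 h at room temperature in the dark.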

[7] = p53 small molecule agonists, cell-based qHTS assay with rat liver microsomes: qHTS cell viability counter screen (AID 1963580); further: nearly all actives have a fitted effect of over 45% in size; further: potency means the concentration at half of the fitted maximal effect
Method in brief: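 p53RE-bla HCT-116 cells (4,000/well) rested 5 h at 37 C, then given Tox21 compounds in DMSO with rat liver microsomes (0.5 mg/mL final) plus NADPH (0.5 mg/mL final) for 16 h at 37 C. Viability read by CellTiter-Glo luminescence after 30 min at room temperature.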

[8] = p53 small molecule agonists, cell-based qHTS assay: qHTS cell viability counter screen (AID 1963581); further: nearly all actives have a fitted effect of over 45% in size
Method in brief: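 Following 5 h attachment, HCT-116 p53RE-bla cells took up compound for 16 h at 37 C; the reporter was read with B/G FRET substrate (2 h RT), and viability then via CellTiter-Glo ATP luminescence.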

[9] = p53 small molecule agonists, cell-based qHTS assay (AID 1963582; active means well fitted activation curve with a large enough effect in the signal ratio in the repeat runs, not every such curve was filed as active; the % refers to the signal ratio)
Method in brief: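 In this cell-based concentration-response screen, a p53 response element drives beta-lactamase; cells received DMSO-borne compounds after 5 h culture and were incubated a further 16 h before FRET substrate development.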

[10] = molecular target: 5-hydroxytryptamine receptor 2A (Homo sapiens) (UniProt P28223); test: 5-hydroxytryptamine receptor 2A (HTR2A) small molecule antagonists, cell-based qHTS assay (AID 1963586); further: nearly all actives have a fitted effect of over 45% in size
Method in brief: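 Antagonist-mode intracellular calcium assay: DOI (4 nM) added after 5 min compound pre-incubation at room temperature to dye-loaded HTR2A-CHO cells. Fluorescence followed for 3 min, sampled every second.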

[11] = molecular target: 5-hydroxytryptamine receptor 2A (Homo sapiens) (UniProt P28223); test: 5-hydroxytryptamine receptor 2A (HTR2A) small molecule agonists, cell-based qHTS assay (AID 1963587); further: nearly all actives have a fitted effect of over 30% in size; further: potency means the concentration at half of the fitted maximal effect
Method in brief: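 HTR2A-CHO cells, plated 18 h at 37 C/5% CO2, dye-loaded 1 h at 37 C; compounds in DMSO added by pin tool (agonist mode). Intracellular calcium flux read as kinetic fluorescence on FDSS over 2 min at 1 s intervals.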

[12] = molecular target: Muscarinic acetylcholine receptor M1 (Homo sapiens) (UniProt P11229); test: Cholinergic receptor muscarinic 1 (CHRM1) small molecule antagonists, cell-based qHTS assay (AID 1963588); further: nearly all actives have a fitted effect of over 40% in size
Method in brief: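 CHRM1-CHO calcium-flux assay, antagonist mode. Cells were seeded 18 h, dye-loaded 1 h at 37 C and given compound for 5 min at RT, then acetylcholine was added at 50nM. FDSS fluorescence was read 3 min; 15 concentrations, three runs.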

[13] = molecular target: Muscarinic acetylcholine receptor M1 (Homo sapiens) (UniProt P11229); test: Cholinergic receptor muscarinic 1 (CHRM1) small molecule agonists, cell-based qHTS assay (AID 1963589); further: nearly all actives have a fitted effect of over 35% in size; further: potency means the concentration at half of the fitted maximal effect
Method in brief: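 Measures agonist-induced intracellular calcium rise. Stable human CHRM1 CHO line, 1 h dye load at 37 C, compounds from DMSO, kinetic fluorescence read.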

[14] = cAMP Responsive Elements (CRE) small molecule agonists, cell-based qHTS assay (AID 1963590)
Method in brief: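 A CRE-responsive beta-lactamase reporter in HEK 293T cells was used. Treatment ran 3 h at 37 C; detection used LiveBLAzer B/G FRET substrate for 2 h at room temperature.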

[15] = molecular target: Beta-2 adrenergic receptor (Homo sapiens) (UniProt P07550); test: Adrenergic beta2 receptor (ADRB2) small molecule antagonists, cell-based qHTS assay (AID 1963592); further: series mostly up to about 92 µM; nearly all actives have a fitted effect of over 50% in size
Method in brief: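 Cells (CHO, stable ADRB2 overexpression) incubated 18-20hr at 37C; compounds added from DMSO; agonist mix (1nM isoproterenol, 100uM IBMX, 25uM Ro-20-1724) added; 0.5hr RT; d2-cAMP and anti-cAMP-cryptate added; 1hr RT; 665/615 nm read.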

[16] = molecular target: D(2) dopamine receptor (Homo sapiens) (UniProt P14416); test: Dopamine D2 receptor (DRD2) small molecule antagonists, cell-based qHTS assay (AID 1963595; active means well fitted inhibition curve with a large enough effect in the signal ratio in the repeat runs, with a control signal flat; the % refers to the signal ratio)
Method in brief: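 Antagonism was scored as restored cAMP in HEK293-DRD2 cells. These cells were stimulated with 200 nM NKH477 and 12 nM quinpirole for 30 min at room temperature, in the presence of 0.1 mM Ro20-1724.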

[17] = p53 small molecule agonists, cell-based qHTS assay with human liver microsomes: qHTS cell viability counter screen (AID 1963579); further: nearly all actives have a fitted effect of over 45% in size
Method in brief: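 In this multiplexed counter screen, the reporter plates were subsequently treated with CellTiter-Glo so that cell viability, reflected by luminescence, could be recorded for p53RE-bla cells dosed 16 h with compounds under microsomal activation (HLM and NADPH).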

[18] = molecular target: Beta-2 adrenergic receptor (Homo sapiens) (UniProt P07550); test: Adrenergic beta2 receptor (ADRB2) small molecule agonists, cell-based qHTS assay (AID 1963593); further: potency means the concentration at half of the fitted maximal effect;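 on activation: CHO cells stably overexpressing human ADRB2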
Method in brief: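 CHO cells stably over-expressing ADRB2 were plated overnight at 37C, then dosed with compounds plus a stimulation mix containing 100uM IBMX and 25uM Ro-20-1724 for 0.5hr at room temperature. cAMP was measured by HTRF competition, 1hr.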

[19] = molecular target: D(2) dopamine receptor (Homo sapiens) (UniProt P14416); test: Dopamine D2 receptor (DRD2) small molecule agonists, cell-based qHTS assay (AID 1963594); further: nearly all actives have a fitted effect of over 35% in size
Method in brief: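 HEK293 cells stably expressing DRD2 were cultured 24 h at 37 C, then given Ro20-1724 (0.1 mM final) and compounds for 10 min at room temperature. NKH477 (200nM) was then added for 30 min. cAMP was read by HTRF.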

[20] = cAMP Responsive Elements (CRE) small molecule antagonists, cell-based qHTS assay (AID 1963591; active means well fitted inhibition curve with a large enough effect in the signal ratio in the repeat runs, not every such curve was filed as active; the % refers to the signal ratio)
Method in brief: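 HEK293T cells carrying a CRE-driven beta-lactamase reporter receive compound and NKH477 (0.25 uM final) for 3 h. Fluorescence from LiveBLAzer B/G FRET substrate is read after 2 h at room temperature.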

Beta-2 adrenergic receptor (Homo sapiens), sequence (P07550 whole entry, looked up): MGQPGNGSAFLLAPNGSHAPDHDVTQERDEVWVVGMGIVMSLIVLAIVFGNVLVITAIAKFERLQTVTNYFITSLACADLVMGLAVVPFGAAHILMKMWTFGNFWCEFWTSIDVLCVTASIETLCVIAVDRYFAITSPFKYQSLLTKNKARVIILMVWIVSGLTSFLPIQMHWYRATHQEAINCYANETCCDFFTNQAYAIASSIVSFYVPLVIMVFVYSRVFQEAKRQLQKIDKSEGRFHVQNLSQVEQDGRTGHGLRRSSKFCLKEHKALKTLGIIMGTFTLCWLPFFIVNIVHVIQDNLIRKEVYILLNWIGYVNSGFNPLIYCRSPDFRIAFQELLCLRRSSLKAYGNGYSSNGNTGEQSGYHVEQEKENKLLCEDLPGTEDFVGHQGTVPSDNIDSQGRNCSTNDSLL
D(2) dopamine receptor (Homo sapiens), sequence (P14416 whole entry, looked up): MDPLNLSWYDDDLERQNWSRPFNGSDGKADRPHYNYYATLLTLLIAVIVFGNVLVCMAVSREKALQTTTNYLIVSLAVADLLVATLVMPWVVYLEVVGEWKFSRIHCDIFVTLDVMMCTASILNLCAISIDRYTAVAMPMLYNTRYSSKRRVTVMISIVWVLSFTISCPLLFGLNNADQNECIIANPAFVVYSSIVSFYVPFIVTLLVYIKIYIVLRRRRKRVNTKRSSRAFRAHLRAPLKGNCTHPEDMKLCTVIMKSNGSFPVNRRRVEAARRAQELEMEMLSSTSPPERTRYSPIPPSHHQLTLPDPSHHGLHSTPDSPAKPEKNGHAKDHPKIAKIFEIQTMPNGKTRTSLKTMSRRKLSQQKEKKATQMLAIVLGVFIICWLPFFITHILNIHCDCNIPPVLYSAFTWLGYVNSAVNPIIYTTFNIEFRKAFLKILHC
KiSS-1 receptor (Homo sapiens), sequence (Q969F8 whole entry, looked up): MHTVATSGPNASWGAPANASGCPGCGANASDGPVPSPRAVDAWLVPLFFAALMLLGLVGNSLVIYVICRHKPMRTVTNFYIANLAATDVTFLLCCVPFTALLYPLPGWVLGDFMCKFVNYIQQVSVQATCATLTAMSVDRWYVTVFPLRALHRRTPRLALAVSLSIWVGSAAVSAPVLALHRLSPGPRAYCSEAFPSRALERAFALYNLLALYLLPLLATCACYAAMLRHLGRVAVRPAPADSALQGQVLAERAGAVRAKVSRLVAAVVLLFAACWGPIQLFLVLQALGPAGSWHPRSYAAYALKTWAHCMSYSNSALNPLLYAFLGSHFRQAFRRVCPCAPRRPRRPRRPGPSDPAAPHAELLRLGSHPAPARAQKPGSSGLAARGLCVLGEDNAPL
Gonadotropin-releasing hormone receptor (Homo sapiens), sequence (P30968 whole entry, looked up): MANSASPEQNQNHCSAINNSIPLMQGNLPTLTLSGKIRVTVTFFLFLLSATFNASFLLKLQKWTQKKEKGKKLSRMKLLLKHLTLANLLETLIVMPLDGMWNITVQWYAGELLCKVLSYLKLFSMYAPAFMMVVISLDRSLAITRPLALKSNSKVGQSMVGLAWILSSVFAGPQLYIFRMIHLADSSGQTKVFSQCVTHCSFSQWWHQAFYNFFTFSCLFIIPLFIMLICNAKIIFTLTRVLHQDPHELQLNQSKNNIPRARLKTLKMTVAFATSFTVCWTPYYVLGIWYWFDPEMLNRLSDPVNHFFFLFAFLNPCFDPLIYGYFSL
Muscarinic acetylcholine receptor M1 (Homo sapiens), sequence (P11229 whole entry, looked up): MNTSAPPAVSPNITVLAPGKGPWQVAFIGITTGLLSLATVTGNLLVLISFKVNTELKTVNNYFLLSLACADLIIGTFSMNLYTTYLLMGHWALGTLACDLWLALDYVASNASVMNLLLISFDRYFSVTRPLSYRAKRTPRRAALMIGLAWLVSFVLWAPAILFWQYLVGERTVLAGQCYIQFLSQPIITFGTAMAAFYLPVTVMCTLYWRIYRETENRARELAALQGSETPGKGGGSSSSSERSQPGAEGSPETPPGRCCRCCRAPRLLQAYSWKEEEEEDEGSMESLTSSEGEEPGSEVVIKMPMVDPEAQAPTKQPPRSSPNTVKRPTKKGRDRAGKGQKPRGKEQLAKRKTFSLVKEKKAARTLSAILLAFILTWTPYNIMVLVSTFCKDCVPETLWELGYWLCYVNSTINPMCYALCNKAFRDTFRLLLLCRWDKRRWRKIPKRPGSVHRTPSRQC
5-hydroxytryptamine receptor 2A (Homo sapiens), sequence (P28223 whole entry, looked up): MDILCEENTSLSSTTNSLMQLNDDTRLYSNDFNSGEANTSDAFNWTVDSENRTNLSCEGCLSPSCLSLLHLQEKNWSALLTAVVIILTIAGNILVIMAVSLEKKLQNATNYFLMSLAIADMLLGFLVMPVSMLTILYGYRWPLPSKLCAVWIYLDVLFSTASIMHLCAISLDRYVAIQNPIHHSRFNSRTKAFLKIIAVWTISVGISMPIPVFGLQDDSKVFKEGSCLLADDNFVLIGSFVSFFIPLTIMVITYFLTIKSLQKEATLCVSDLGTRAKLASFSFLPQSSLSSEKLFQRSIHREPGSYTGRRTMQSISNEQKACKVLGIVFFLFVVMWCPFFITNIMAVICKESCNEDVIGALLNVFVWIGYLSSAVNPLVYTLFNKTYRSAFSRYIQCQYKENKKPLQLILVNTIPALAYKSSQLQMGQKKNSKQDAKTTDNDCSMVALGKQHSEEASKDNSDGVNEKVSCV

| Compound | Potency [1] | Potency [2] | Potency [3] | Potency [4] | Potency [5] | Potency [6] | Potency [7] | Potency [8] | Potency [9] | Potency [10] | Potency [11] | Potency [12] | Potency [13] | Potency [14] | Potency [15] | Potency [16] | Potency [17] | Potency [18] | Potency [19] | Potency [20] |
| --- | --- | --- | --- | --- | --- | --- | --- | --- | --- | --- | --- | --- | --- | --- | --- | --- | --- | --- | --- | --- |
| CN1CSC(=S)N(C)C1 | 2.72 µM (active) | 1.21 µM (active) and 2.43 µM (active) | inactive | inactive | inactive | inactive | 20.3 µM (active) | inactive | inactive | inactive | inactive | inactive | inactive | inactive | inactive | inactive |  |  |  |  |
| CCOP(=S)(OCC)Oc1cnc2ccccc2n1 | inactive | inactive | inactive | inactive | inactive | inactive |  | inactive | inactive | inactive | inactive | inactive | inactive | inactive | inactive | inactive | inactive | inactive | inactive |  |
| C[N+](C)(C)Cc1ccccc1 | inactive | inactive | inactive | inactive | inactive |  | inactive | inactive |  | inactive | inactive | inactive | 3.07 µM (active) and 5.49 µM (active) | inactive | inactive | inactive | inactive | inactive | inactive | inactive |
| Cc1ccc(O)c(C)c1 | inactive | inactive | inactive | inactive | inactive | inactive |  | inactive | inactive | inactive | inactive |  | inactive | inactive | inactive | inactive | inactive | inactive | inactive | inactive |
| CCn1cc[n+](C)c1 | inactive | inactive | inactive | inactive | inactive |  | inactive | inactive |  | inactive | inactive | inactive | inactive | inactive | inactive | inactive | inactive | inactive | inactive | inactive |
| CNC(=O)O/N=C(\SC)C(=O)N(C)C | inactive | inactive | inactive | inactive | inactive |  | inactive | inactive | inactive | inactive | inactive | inactive | inactive | inactive | inactive | inactive | inactive | inactive | inactive | inactive |
| C#CCO | inactive | inactive | inactive | inactive | inactive |  | inactive | inactive | inactive | inactive |  | inactive | inactive | inactive | inactive | inactive | inactive | inactive | inactive |  |
| [CH3][Sn]([CH3])([Cl])[Cl] | inactive | 55.4 µM (active) and inactive | inactive | inactive | inactive |  | inactive | inactive |  | inactive | inactive | inactive | inactive | inactive | inactive |  | inactive | inactive | inactive | inactive |
| CC(C)COC(=O)c1ccccc1C(=O)OCC(C)C | inactive | inactive | inactive | inactive | inactive |  | inactive | inactive |  | inactive | 5.5 µM (active) and inactive | inactive | inactive | inactive | inactive | inactive | inactive | inactive | inactive | inactive |
| ClC1=C(Cl)C2(Cl)C3C(Cl)C(Cl)CC3C1(Cl)C2(Cl)Cl (stereo not given) | 30.5 µM (active) and 43.3 µM (active) | 4.84 µM (active) and 12.2 µM (active) | inactive | inactive | inactive | inactive | inactive | inactive |  | inactive | inactive | inactive | inactive |  |  |  |  | 54.5 µM (active) | inactive |  |
| CNC(=O)O/N=C/C(C)(C)S(C)(=O)=O | inactive | inactive | inactive | inactive | inactive |  | inactive | inactive | inactive | inactive | inactive | inactive | inactive | inactive | inactive |  | inactive | inactive | inactive | inactive |
| CC(C)(C)c1ccccc1O | inactive | inactive | inactive | inactive | inactive |  | inactive | inactive |  | inactive | inactive | inactive | inactive | inactive | inactive | inactive | inactive | inactive | inactive | inactive |
| O=S(=O)(c1ccc(Cl)cc1)c1cc(Cl)c(Cl)cc1Cl | inactive | 48.5 µM (active) | inactive | inactive | inactive | inactive | inactive | inactive |  |  | inactive | inactive | inactive | inactive | inactive | inactive |  |  | inactive | inactive |
| Cc1cc(-c2ccc(N)c(C)c2)ccc1N | inactive | inactive | inactive | inactive | inactive | inactive | inactive | inactive | inactive | inactive | inactive | inactive | inactive | inactive |  | inactive |  |  | inactive | inactive |
| CCOC(=O)c1ccccc1N | inactive | inactive | inactive | inactive | inactive |  | inactive | inactive |  | inactive | inactive | inactive | inactive | inactive | inactive | inactive | inactive | inactive | inactive | inactive |
